# Data from paper PMC4336329 (PLoS ONE, 2015).
# The whole screen tested about 310,000 compounds, of which about 14,000 (4.5%) showed an effect of 50% or more. Effects have a minus sign here. Only a selection was taken, and strong results are over-represented in it overall.
# Target: human ether-à-go-go-related gene (hERG) potassium channel (human, UniProt Q12809)
# Assay: primary screen, population patch clamp on CHO cells stably expressing hERG; higher = less effect of the substance
# 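Also: peak tail current of the secondary pulse compared with the same well before compound.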
# Chain of human ether-à-go-go-related gene (hERG) potassium channel (Q12809 whole entry, looked up): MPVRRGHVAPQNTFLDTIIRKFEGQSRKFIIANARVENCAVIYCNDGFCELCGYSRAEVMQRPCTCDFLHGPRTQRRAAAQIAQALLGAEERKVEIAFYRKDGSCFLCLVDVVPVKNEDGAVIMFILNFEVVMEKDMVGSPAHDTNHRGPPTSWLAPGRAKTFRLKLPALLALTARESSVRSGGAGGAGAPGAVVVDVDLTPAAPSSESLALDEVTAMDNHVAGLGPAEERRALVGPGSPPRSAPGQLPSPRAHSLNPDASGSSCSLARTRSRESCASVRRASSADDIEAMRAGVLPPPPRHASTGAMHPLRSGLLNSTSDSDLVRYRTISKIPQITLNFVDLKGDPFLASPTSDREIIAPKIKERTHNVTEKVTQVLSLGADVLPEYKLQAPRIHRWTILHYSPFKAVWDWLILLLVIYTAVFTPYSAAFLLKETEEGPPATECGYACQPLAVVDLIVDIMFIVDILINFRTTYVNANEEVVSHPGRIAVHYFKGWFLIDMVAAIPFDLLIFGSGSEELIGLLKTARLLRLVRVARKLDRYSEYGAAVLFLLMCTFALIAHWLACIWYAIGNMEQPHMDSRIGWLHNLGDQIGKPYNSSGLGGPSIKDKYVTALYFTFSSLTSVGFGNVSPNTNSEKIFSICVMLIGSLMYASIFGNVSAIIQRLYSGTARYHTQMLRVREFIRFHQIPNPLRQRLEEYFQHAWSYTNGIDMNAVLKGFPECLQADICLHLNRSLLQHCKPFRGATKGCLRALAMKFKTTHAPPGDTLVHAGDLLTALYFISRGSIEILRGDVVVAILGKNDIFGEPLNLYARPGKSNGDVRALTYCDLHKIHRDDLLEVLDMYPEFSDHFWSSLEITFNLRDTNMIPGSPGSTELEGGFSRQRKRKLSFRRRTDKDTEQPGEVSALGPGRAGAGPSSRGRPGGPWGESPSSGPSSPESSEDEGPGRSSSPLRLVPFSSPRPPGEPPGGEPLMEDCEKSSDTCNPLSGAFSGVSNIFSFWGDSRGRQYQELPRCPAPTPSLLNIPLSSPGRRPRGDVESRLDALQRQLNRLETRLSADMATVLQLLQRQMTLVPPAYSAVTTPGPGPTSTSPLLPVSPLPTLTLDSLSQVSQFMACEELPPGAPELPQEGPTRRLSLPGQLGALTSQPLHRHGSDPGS
row,SMILES,"hERG current change (%, negative = inhibition) at 10uM [%]"
1,COc1ccc(F)cc1C(=O)C1CCCN(Cc2ccc(Sc3nncn3C)o2)C1 (stereo not shown),12.6
2,CCCCS(=O)CC(CS(=O)CCCC)OC(=O)c1ccc(C)cc1 (stereo not shown),-49.2
3,Cc1cc(C(C)(C)C)cc(C)c1Cn1c2[n+](c3ccc(C(F)(F)F)cc31)CCCCC2.[Cl-],-55.4
4,CCOC(=O)N1CCC(NC(=O)c2ccc3c(=O)n4c(nc3c2)CCCC4)CC1,12
5,Fc1ccccc1NC(=S)N(CCN1CCCCC1)Cc1ccco1,-51.2
6,CCc1ccc2[nH]c(=O)c(C(c3nnnn3CCOC)N3CCN(c4ccccc4)CC3)cc2c1 (stereo not shown),-11.6
7,CC(=O)Nc1ccccc1OCCOc1ccc(Br)cc1,-1.67
8,Cc1cccc(N2CCN(C(=O)Cn3ccc4ccccc4c3=O)CC2)c1C,-23.1
9,CN(C)CC(C)(C)CNC(C(=O)Nc1ccc(Cl)cc1C(F)(F)F)c1ccccc1 (stereo not shown),-76.9
10,CCOc1ccc(S(=O)(=O)NC(Cc2cnc[nH]2)C(=O)O)cc1 (stereo not shown),18.5
11,COc1cc(/C=N/NC(=O)c2cccc(NC(=O)c3ccccc3Cl)c2)ccc1O,-55.6
12,CCN1CCCC1CNCC(O)COc1ccc(C(C)(C)C)cc1C.O=C(O)C(=O)O (stereo not shown),-54.4
13,COc1cccc(C2c3[nH]c4ccccc4c3C[C@H]3C(=O)N(CCCO)CC(=O)N23)c1OC (stereo partly shown),-6.83
14,CC(C)(C)NC(=O)CN1CCCN(C(=O)c2cccc(S(=O)(=O)N3CCc4ccccc43)c2)CC1,-7.51
15,Cc1ccc2cc(C#N)c(NCCNC(=S)NCCCN(C)C)nc2c1C,-0.554
16,CCCCn1nnnc1SCC(=O)Nc1ccc(C)cc1,2.26
17,O=C(Nc1cccc(C(F)(F)F)c1)NC1CCN(S(=O)(=O)c2ccc(F)cc2)CC1,12.2
18,O=C(CCN1C(=O)/C(=C/c2cccc(Br)c2)SC1=S)NNC(=O)c1cccnc1,6.24
19,NC(=O)C1CCN(C(=O)C2CC(=O)N(c3ccc(F)cc3)C2)CC1 (stereo not shown),13.7
20,O=C(Nc1cc(C(=O)N2CCCC2)ccc1N1CCCC1)C1CC1,-12.9
21,Cc1ccc(F)cc1NC(=O)CN1CCN(Cc2ccccc2)CC1,-63.2
22,COC(=O)c1ccc2c(=O)n(Cc3ccc(C(=O)NCCCN4CCC(C)CC4)cc3)c(=S)[nH]c2c1,7.54
23,Cc1ccc(CCCNC(=O)C2CCC(=O)N(Cc3cccc(F)c3)C2)cc1 (stereo not shown),-53.4
24,Br.COc1ccc(C2=CSC3=NCCN23)cc1OC,-6.58

row,SMILES,"hERG current change (%, negative = inhibition) at 10uM [%]"
1,Br.CCn1c2c(c(=N)c3c1CCC3)CCC2,0.642
2,COc1ccc(C(=O)NCC(=O)N/N=C(C)\C=C\c2ccccc2)cc1OC,-19.3
3,Cc1nn(C(=O)c2ccco2)c(C)c1Sc1ccc(Br)cc1,-4.64
4,CCC1=NN2C(=N)/C(=C/c3ccc(OS(=O)(=O)c4ccccc4)cc3)C(=O)N=C2S1,-3.25
5,CCCCN(C)CCN1C(=O)C2C(C(=O)Nc3ccc(OC)cc3)C3C=CC2(O3)C1C(=O)NC1CCCCC1 (stereo not shown),-8.93
6,CCc1noc(C)c1C(=O)OC(C)C(=O)NCc1ccc(OC)cc1 (stereo not shown),-15.3
7,CC(=O)Nc1ccc(C=C(C(C)=O)C(C)=O)cc1,2.2
8,CC1CN(c2oc(COc3ccc(Cl)cc3Cl)nc2C#N)CC(C)O1 (stereo not shown),-13.6
9,COCCC(=O)N1CCCC(C(=O)c2ccccc2SC)C1 (stereo not shown),13.1
10,C/C(=N/NC(=O)c1ccncc1)c1ccc2c(c1)OCO2,13.8
11,COc1cccc(-c2cnc(OC(C)(C)C)nc2OC(C)(C)C)c1,14.7
12,CN(C)CCCN=Cc1c(O)n(CCc2ccccc2)c(=O)[nH]c1=O,-0.99
13,Cc1ccc(-c2cc(-c3ccc(C)cc3)[n+](-c3ccc(C(=O)[O-])cc3)c(-c3ccc(C)cc3)c2)cc1,-26.8
14,O=C(c1ccccc1)c1cccn1CC(=O)N1CCN(C2CCCCC2)CC1,-52.6
15,O=C(NC(=O)c1csnn1)Nc1ccccc1Cl,9.03
16,Cc1ccc(C)c(OCC(=O)NCC(c2ccco2)N2CCCCC2)c1 (stereo not shown),-2.72
17,CC(=O)N1CCN(Cc2nc3cc([N+](=O)[O-])ccc3n2C)CC1,-4.94
18,Cc1nnc(N2C(=O)C(O)=C(C(=O)c3ccco3)C2c2cccc3ccccc23)s1 (stereo not shown),-0.387
19,CCOC(=O)Cn1cc(C#N)c(=O)[nH]c1=O,-17.8
20,CCc1ccc2[nH]cc(C(=O)OCCOC)c(=O)c2c1,4.42
21,Cc1cc(C)c2c(N)c3cccc(C)c3nc2n1,-64.7
22,O=C(c1cccc(C(F)(F)F)c1)N1CCN(CCc2ccccc2)CC1,-47.8
23,COc1ccccc1NCC(O)COc1ccc(C(C)(C)C)cc1.O=C(O)C(=O)O (stereo not shown),6.79
24,O=C(c1ccccc1)c1ccc(OCC(O)CN2CCCCC2)cc1 (stereo not shown),-39.9

row,SMILES,"hERG current change (%, negative = inhibition) at 10uM [%]"
1,CCN(CC)CCN(CC(=O)N(C1CCCCC1)C1CCCCC1)C(=O)c1cccnc1.Cl.O,-71.9
2,COc1ccc(S(=O)(=O)N2CCN(CC(=O)Nc3cc(C(F)(F)F)ccc3Cl)CC2)cc1,-4.6
3,CC(=O)Nc1ccc(S(=O)(=O)N2CCCC(C(=O)O)C2)cc1 (stereo not shown),-3.16
4,CCOc1ccc(OCC(=O)N2CCC3(CC2)CC(=O)c2ccccc2O3)cc1,-94.6
5,CN(CC(=O)Nc1ccc(Cl)c(C(F)(F)F)c1)C(=O)CCCNC(=O)c1ccc(Cl)cc1,-52.2
6,O=C1CN(C(=O)/C=C/c2ccc(Cl)cc2)c2ccccc2N1,-75.2
7,CCC(C(=O)Nc1nccs1)c1ccccc1 (stereo not shown),9.98
8,CN(C)CC/C=C1/c2ccccc2Sc2c(O)cc(Cl)cc21,-47.5
9,CC(=O)O[C@@H]1C[C@H]2C(C)(C)C(=O)C=C[C@]2(C)[C@H]2CC[C@@]3(C)[C@H](c4ccoc4)OC(=O)[C@H]4O[C@]43[C@@]21C,-43.1
10,COc1ccc(OC)c(NC(=O)COc2ccc(S(=O)(=O)N3CCCC3)cc2)c1,-23.4
11,COc1ccc2nc(N3CCCC(C(=O)NCCCN4C(C)CCCC4C)C3)sc2c1 (stereo not shown),-34.1
12,O=C(Nc1ccc(Cl)cn1)c1ccc(-c2ccc(Cl)c(Cl)c2)o1,10.1
13,Cc1ccc([N+](=O)[O-])cc1NC(=O)/C=C/C(=O)O,-2.79
14,CCOC(=O)C1(Cc2cccc(OC)c2)CCN(Cc2ccc(OC)c(O)c2)CC1,-77.9
15,CCN(CC)S(=O)(=O)c1cc(NC(=O)C2CCN(c3ncnc4sc(C)c(C)c34)CC2)ccc1Cl,23.3
16,COCC(C)N1CCC(Oc2ccc(C(=O)NCc3ccccn3)cc2)CC1 (stereo not shown),13.1
17,O=C(Nc1ccc(F)cc1F)c1cc2ncc(CCCl)cn2n1,-12.3
18,O=S(=O)(NCC(c1ccccc1)N1CCC(O)CC1)c1ccc(Cl)cc1 (stereo not shown),-19.6
19,CCN(CC(=O)Nc1c(F)cccc1F)C(=O)c1ccc(S(=O)(=O)NCc2ccco2)cc1,8.72
20,Clc1ccc(C(c2nnnn2C2CCCC2)N2CCSCC2)cc1 (stereo not shown),-24.4
21,Cc1c(N=Cc2c(O)n(Cc3ccccc3)c(=O)[nH]c2=O)c(=O)n(-c2ccccc2)n1C,-5.81
22,COc1ccc(OCCCC(=O)NCCc2ccccc2)cc1,-7.79
23,COc1cc(CN2CCCC(N3CCN(c4ccccc4C)CC3)C2)ccc1O (stereo not shown),-27
24,CC(=O)Nc1ccc(NC(=O)C2CCCN2C(=O)NC2CCCCC2)cc1 (stereo not shown),12.5

row,SMILES,"hERG current change (%, negative = inhibition) at 10uM [%]"
1,CCN(C(=O)COC(=O)c1cccnc1Nc1cccc(C(F)(F)F)c1)C1CCS(=O)(=O)C1 (stereo not shown),-51
2,COc1ccc(C(=O)OC2CCCCC2CN(C)C)cc1.Cl (stereo not shown),14.1
3,O=S(=O)(c1cccs1)N1CCN(Cc2ccccc2)CC1,-14
4,CCOC(=O)C1CCCN(Cc2ccccc2OCC)C1 (stereo not shown),-2.92
5,CC1=NN(c2ccc(Cl)cc2)C(=O)C1,3.77
6,COc1ccc(/C=C2/C(=O)N=C(N)N2C)cc1OC,7.3
7,O=C(CCN=C1NS(=O)(=O)c2ccccc21)OCC(=O)c1ccc(F)cc1,-3.17
8,O=C(Cc1ccc(Cl)cc1)Nc1ccccc1N1CCOCC1,5.94
9,Cc1ccnn1CCC(=O)N1CCCC(N2CCN(c3cccc(Cl)c3)CC2)C1 (stereo not shown),-30.3
10,COCCNC(=O)c1cccc(OC2CCN(Cc3cccc(C(C)=O)c3)CC2)c1,6.74
11,Cc1cc(C)nc(-n2nc(C)cc2NC(=O)CN2CCC(C)CC2)n1,-65.6
12,COc1cc(NC(=O)c2cc3ccccc3o2)c(OC)cc1Cl,16.3
13,CCOC(=O)c1cccc(NC(=O)CSc2nnc(-c3ccncc3)n2CCCOC)c1,-50.4
14,O=C(/C=C/c1ccc(F)cc1)NC(=S)Nc1ccccc1C(=O)NC1CCCCC1,2.56
15,Cc1nc2c(c(C)nn2-c2ccccc2)c(C)c1CCC(=O)Nc1ccc(CN2CCCC2)cc1,-61
16,Cc1ccccc1NCC(=O)N/N=C/c1c(C)c(C(=O)c2ccc(Cl)cc2)n2ccccc12,-4.11
17,CCC(CC)NC(=O)COC(=O)c1ccc(OCC(=O)Nc2ccccc2OC)c(OC)c1,11.4
18,CC(=O)Nc1ccc(NC(=O)C2CC(=O)N(c3cccc(C)c3C)C2)cc1 (stereo not shown),9.48
19,CCOc1cc(/C=N/NS(=O)(=O)c2ccccc2)ccc1OS(=O)(=O)c1ccc(C)cc1,2.1
20,COc1ccc(CN2CCSCC2)cc1C,7.71
21,Cc1cnc(NC(=O)CSc2nnc(Cc3ccccc3)n2C)s1,-12.1
22,Cc1oc(-c2cccc(Cl)c2)nc1CN1CCC(C(=O)NCC2CCCO2)CC1 (stereo not shown),-57.1
